“And” between values parts separate entries of the source, which are not always exact repeats. Equal values may be shown once. Compounds without any hit were thinned out: in the full panel of roughly 79,000, 15% have a hit. Unmarked numbers belong to inactive results. The source made the active and inactive calls. Cut-off read from the data, not from the text of the source: active = growth inhibition above about 70%; inactive = the rest.
What was measured:
[1] = NCI Yeast Anticancer Drug Screen. Data for the rad50 strain (AID 155);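 note: 0% = growth of vehicle-only cultures of the same strain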; settings: S. cerevisiae rad50 strain growth inhibition, active compounds read high
Outline: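 DNA repair mutant yeast, compound exposure, growth read-out; inhibition is taken relative to vehicle.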

[2] = NCI Yeast Anticancer Drug Screen. Data for the mec2-1 strain (AID 157); settings: S. cerevisiae mec2-1 strain, active compounds read high
Outline: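 Compounds were applied to mec2-1 yeast cells. Their growth was then compared with that of vehicle-treated cultures to give growth inhibition.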

[3] = NCI Yeast Anticancer Drug Screen. Data for the sgs1 mgt1 strain (AID 161);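 note: 0% = growth of cultures given vehicle only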; settings: S. cerevisiae sgs1 mgt1 strain, active compounds read high
Outline: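 This yeast growth screen uses a strain with defined DNA-repair lesions; compound-treated growth is compared with vehicle-treated growth.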

[4] = NCI Yeast Anticancer Drug Screen. Data for the cln2 rad14 strain (AID 165);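 note: 0% = growth equal to vehicle treated cultures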; settings: S. cerevisiae cln2 rad14 strain, active compounds read high
Outline: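 Strain: cln2 rad14 yeast, altered in cell cycle control and DNA damage repair. Read-out: growth inhibition vs vehicle.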

[5] = NCI Yeast Anticancer Drug Screen. Data for the bub3 strain (AID 167); settings: S. cerevisiae bub3 mutant strain, active compounds read high
Outline: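 In this screen, a yeast mutant lacking normal mitotic checkpoint function is challenged with compound. Relative growth versus vehicle gives the inhibition value.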

[6] = NCI Yeast Anticancer Drug Screen. Data for the mlh1 rad18 strain (AID 175); settings: S. cerevisiae mlh1 rad18 strain growth inhibition, active compounds read high
Outline: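 A repair-deficient yeast strain is exposed to test compound, and growth is scored relative to vehicle-treated controls.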

[7] = at 5.0 µM (retest, dose inferred, filed as 0.5)
[8] = at 50.0 µM (retest, dose inferred, filed as 5.0)

| Compound | growth inhibition [1, 7] | growth inhibition [1, 8] | growth inhibition ([1]; at 50.0 µM) | growth inhibition [2, 7] | growth inhibition [2, 8] | growth inhibition ([2]; at 50.0 µM) | growth inhibition [3, 7] | growth inhibition [3, 8] | growth inhibition ([3]; at 50.0 µM) | growth inhibition [4, 7] | growth inhibition [4, 8] | growth inhibition ([4]; at 50.0 µM) | growth inhibition [5, 7] | growth inhibition [5, 8] | growth inhibition ([5]; at 50.0 µM) | growth inhibition [6, 7] | growth inhibition [6, 8] | growth inhibition ([6]; at 50.0 µM) |
| --- | --- | --- | --- | --- | --- | --- | --- | --- | --- | --- | --- | --- | --- | --- | --- | --- | --- | --- |
| Clc1c(Cl)c(Cl)c([S][Pb]([c]2ccccc2)([c]2ccccc2)[c]2ccccc2)c(Cl)c1Cl | 91% (active) | 85% (active) | 98.5% (active) | 96% (active) | 92% (active) | 98.4% (active) | 94% (active) | 42% | 98.8% (active) | 84% (active) | 89% (active) | 97.7% (active) | 92% (active) | 96% (active) | 98.5% (active) | 92% (active) | 92% (active) | 98.3% (active) |
| O=C1C(=O)c2ccccc2-c2ccccc21.O=C1C(=O)c2ccccc2-c2ccccc21.[Hg] | 100% (active) | 96% (active) | 12.2% | 100% (active) | 97% (active) | -7.3% | 100% (active) | 96% (active) | -6.8% | 100% (active) | 97% (active) | 29.8% | 100% (active) | 96% (active) | -13.8% | 98% (active) | 93% (active) | 12.3% |
| CCCC[CH2][Pb]([CH2]CCCC)([CH2]CCCC)[O]C(C)=O | 99% (active) | 96% (active) | 99% (active) | 99% (active) | 98% (active) | 99.2% (active) | 100% (active) | 99% (active) | 98.8% (active) | 99% (active) | 95% (active) | 98% (active) | 100% (active) | 97% (active) | 98% (active) | 99% (active) | 93% (active) | 98.5% (active) |
| CCC(C)(c1ccc(O)cc1)c1ccc(O)cc1 | 13% | 98% (active) | 98.9% (active) | -5% | 99% (active) | 99.5% (active) | 3% | 98% (active) | 98.8% (active) | 21% | 98% (active) | 99% (active) | 43% | 99% (active) | 96.4% (active) | 14% | 99% (active) | 98.7% (active) |
| CCC[CH2][Sn]([CH2]CCC)([CH2]CCC)[O]C(=O)C[N+](C)(C)c1cc[c]([Hg][c]2ccc(N(C)C)cc2)cc1 | 99% (active) | 99% (active) | 98.6% (active) and 97.8% (active) | 100% (active) | 100% (active) and 99% (active) | 99.5% (active) | 100% (active) | 98% (active) and 99% (active) | 99.1% (active) and 99.2% (active) | 99% (active) | 99% (active) | 98.4% (active) and 98.9% (active) | 99% (active) | 99% (active) | 98.8% (active) and 99.1% (active) | 99% (active) | 99% (active) | 99% (active) and 99.2% (active) |
